# Records with an inconclusive call do not appear. Where a call stands in place of a potency, no number is given. The source made the active and inactive calls. Calls come from the whole dose curve; as a rule, active = well fitted curve in the direction sought with a large enough effect; inconclusive = small, poorly fitted or top-dose-only effect, or another doubt; inactive = no such curve, though single readings can be large; an effect the other way counts as inactive or inconclusive.
# What was measured:
# [1] = qHTS of pediatric cancer cell lines to identify multiple opportunities for drug repurposing: Primary screen for LAN-5 cells (AID 1347100); note: potency is the fitted concentration of half-maximal effect
# Outline: (§1)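 Viability after 48 h compound treatment at 37C, 500-1,000 cells/well, read as ATP luminescence with CellTiter-Glo. Primary screens used 11-point (MIPE, 0.78 nM-46 µM) or 8-point (NPC, 0.59 nM-46 µM) final concentrations; follow-up screens used 11-point dilutions.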
# [2] = qHTS of pediatric cancer cell lines to identify multiple opportunities for drug repurposing: Primary screen for MG 63 (6-TG R) cells (AID 1347105); note: nearly all actives have a fitted effect of over 50% in size; note: potency is the fitted concentration of half-maximal effect
# Outline: (§2)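 Viability was measured as metabolically active cells after 48 hours of treatment, read by CellTiter-Glo luminescence. Compounds were tested at multiple final concentrations, giving concentration-response curves.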
# [3] = qHTS of pediatric cancer cell lines to identify multiple opportunities for drug repurposing: Primary screen for control Hh wild type fibroblast cells (AID 1347106);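 note: series mostly up to about 46 µM; a drop in luminescence marks cytotoxicity and a rise apparent proliferation; nearly all actives have a fitted effect of over 55% in size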
# Outline: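 Cells (500-1,000/well) in growth media were settled 5 h at 37 degrees C, then given compounds for 48 h. Viability was read as CellTiter-Glo luminescence. Primary runs used MIPE at 11 points (0.78 nM-46 µM) and NPC at 8 points (0.59 nM-46 µM); follow-ups used 11 points.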
# [4] = qHTS of pediatric cancer cell lines to identify multiple opportunities for drug repurposing: Primary screen for BT-12 cells (AID 1347101); note: nearly all actives have a fitted effect of over 25% in size; note: potency is the fitted concentration of half-maximal effect
# Outline: (§3)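 Cells (500-1,000/well) rested 5 h, then received compounds for 48 h; metabolically active cells were measured by CellTiter-Glo luminescence. Final concentrations spanned up to 46 µM (MIPE, 11-point) or 0.59 nM-46 µM (NPC, 8-point) in primary screens, 11-point in follow-ups.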
# [5] = qHTS of pediatric cancer cell lines to identify multiple opportunities for drug repurposing: Primary screen for Rh18 cells (AID 1347102); note: nearly all actives have a fitted effect of over 65% in size; note: potency is the fitted concentration of half-maximal effect
# Outline: as §1
# [6] = qHTS of pediatric cancer cell lines to identify multiple opportunities for drug repurposing: Primary screen for OHS-50 cells (AID 1347103); note: nearly all actives have a fitted effect of over 40% in size; note: potency is the fitted concentration of half-maximal effect
# Outline: as §3
# [7] = qHTS of pediatric cancer cell lines to identify multiple opportunities for drug repurposing: Primary screen for RD cells (AID 1347104); note: nearly all actives have a fitted effect of over 55% in size; note: potency is the fitted concentration of half-maximal effect
# Outline: as §2
# [8] = qHTS of pediatric cancer cell lines to identify multiple opportunities for drug repurposing: Primary screen for Rh30 cells (AID 1347107); note: nearly all actives have a fitted effect of over 75% in size; note: potency is the fitted concentration of half-maximal effect
# Outline: as §1
# [9] = qHTS of pediatric cancer cell lines to identify multiple opportunities for drug repurposing: Primary screen for Rh41 cells (AID 1347108); note: nearly all actives have a fitted effect of over 70% in size; note: potency is the fitted concentration of half-maximal effect
# Outline: as §2
compound,measurement,setting,value
COc1ccc2c(c1)c(C1=C(c3c[nH]c4ccccc34)C(=O)NC1=O)cn2CCCN(C)C,Potency,[1],16.6 µM (active)
same,Potency,[2],inactive
same,Potency,[3],inactive
Cc1ccc2c(=O)c3cccc(CC(=O)O)c3oc2c1C,Potency,[4],inactive
same,Potency,[5],inactive
same,Potency,[6],inactive
same,Potency,[7],29.6 µM (active)
same,Potency,[2],23.5 µM (active)
same,Potency,[3],inactive
same,Potency,[8],inactive
same,Potency,[9],23.5 µM (active)
COc1cc2c(cc1OC)[C@@H]1Cc3ccc(OC)c(OC)c3CN1CC2,Potency,[1],10.5 µM (active)
same,Potency,[6],inactive
same,Potency,[7],inactive
same,Potency,[3],inactive
same,Potency,[8],inactive
CC1(C)CC(=O)c2c(C(F)(F)F)nn(-c3ccc(C(N)=O)c(NC4CCC(O)CC4)c3)c2C1 (centres undefined),Potency,[1],0.148 µM (active)
same,Potency,[6],0.306 µM (active)
same,Potency,[7],0.0743 µM (active)
same,Potency,[9],0.296 µM (active)
CCC(=O)N1CCN(c2ccc(-n3c(=O)ccc4cnc5ccc(-c6cnc7ccccc7c6)cc5c43)cc2C(F)(F)F)CC1,Potency,[1],inactive
same,Potency,[6],0.0432 µM (active)
same,Potency,[8],inactive
same,Potency,[9],0.0743 µM (active)
Clc1ccc(COC(Cn2ccnc2)c2ccc(Cl)cc2Cl)c(Cl)c1 (centres undefined),Potency,[1],23.5 µM (active)
same,Potency,[6],19.3 µM (active)
same,Potency,[3],inactive
O=C(Nc1cccc(Cl)c1)Nc1ncc(CCNc2ncnc3ccsc23)s1,Potency,[1],0.132 µM (active)
same,Potency,[6],7.69 µM (active)
same,Potency,[3],inactive
CCCCC(C=O)NC(=O)C(CC(C)C)NC(=O)OCc1ccccc1 (centres undefined),Potency,[1],inactive
same,Potency,[2],inactive
same,Potency,[3],inactive
N=C1SC(=Cc2ccc(-c3ccc4c(c3)C(=O)NC4=O)o2)C(=O)N1c1ccc(Br)cc1,Potency,[4],inactive
same,Potency,[5],inactive
same,Potency,[7],inactive
same,Potency,[2],inactive
same,Potency,[3],inactive
same,Potency,[8],inactive
COc1cc([C@@H]2c3cc4c(cc3[C@@H](O[C@@H]3O[C@@H]5CO[C@@H](C)O[C@@H]5[C@H](O)[C@@H]3O)[C@H]3COC(=O)[C@H]23)OCO4)cc(OC)c1O,Potency,[1],0.235 µM (active)
same,Potency,[6],2.73 µM (active)
same,Potency,[3],inactive
same,Potency,[8],inactive
CN(C)CCOc1ccc(-c2nc(-c3ccc4c(c3)CCC4=NO)c(-c3ccncc3)[nH]2)cc1,Potency,[4],27.3 µM (active)
same,Potency,[5],23.5 µM (active)
same,Potency,[7],18.7 µM (active)
same,Potency,[8],18.7 µM (active)
same,Potency,[9],23.5 µM (active)
O=C1NC(=O)C(c2cnc3ccccn23)=C1c1cn2c3c(cccc13)CN(C(=O)N1CCOCC1)CC2,Potency,[1],2.96 µM (active)
same,Potency,[2],0.469 µM (active)
same,Potency,[3],inactive
COc1cc(CNC(=O)CCCCC=CC(C)C)ccc1O,Potency,[4],inactive
same,Potency,[5],inactive
same,Potency,[7],inactive
same,Potency,[2],inactive
same,Potency,[3],inactive
same,Potency,[8],inactive
same,Potency,[9],inactive
COC1CCC(C(=O)c2ccc3nc4c(cc3c2)CCCO4)CC1 (centres undefined),Potency,[4],1.93 µM (active)
same,Potency,[5],inactive
same,Potency,[6],12.2 µM (active)
same,Potency,[7],26.4 µM (active)
same,Potency,[3],inactive
NC(N)=Nc1nc(CSCCC(N)=NS(N)(=O)=O)cs1,Potency,[4],inactive
same,Potency,[5],inactive
same,Potency,[3],inactive
CCn1c(-c2nonc2N)nc2cncc(CNC3CCNCC3)c21,Potency,[1],20.9 µM (active)
same,Potency,[6],inactive
same,Potency,[3],inactive
Cc1ccc2c(c1)C(=O)[C@]1(O)CCN(c3ccccc3)C1=N2,Potency,[3],inactive
same,Potency,[8],inactive
O=C(CCCN1CCN(c2ccc(F)cc2)CC1)NC1c2ccccc2CSc2ccccc21 (centres undefined),Potency,[6],8.63 µM (active)
same,Potency,[3],inactive
Cc1cc(C(C)Nc2ccccc2)c2nc(N3CCOCC3)cc(=O)n2c1 (centres undefined),Potency,[4],inactive
same,Potency,[6],24.3 µM (active)
same,Potency,[3],inactive
CNC(=O)c1cc(COc2nnc(Nc3ccc(Cl)cc3)c3ccoc23)ccn1,Potency,[6],21.7 µM (active)
same,Potency,[2],23.5 µM (active)
same,Potency,[3],inactive
CNC(=O)c1c(-c2ccc(F)cc2)oc2cc(N(CCO)S(C)(=O)=O)c(C3CC3)cc12,Potency,[6],27.3 µM (active)
same,Potency,[7],29.6 µM (active)
same,Potency,[8],inactive
same,Potency,[9],18.7 µM (active)
Cc1c(C(=O)Nc2ccc(N3C[C@@H](C)O[C@@H](C)C3)nc2)cccc1-c1ccc(OC(F)(F)F)cc1,Potency,[4],13.7 µM (active)
same,Potency,[6],19.3 µM (active)
same,Potency,[2],23.5 µM (active)
same,Potency,[3],inactive
O=C(Nc1cccc(C(F)(F)F)c1)Nc1cc(S(=O)(=O)NC2CC2)ccc1-c1ccsc1,Potency,[5],inactive
same,Potency,[7],29.6 µM (active)
same,Potency,[3],inactive
C[C@]12CC[C@@H]3c4ccc(O)cc4CC[C@H]3[C@H]1[C@@H](O)[C@@H](O)[C@H]2O,Potency,[5],inactive
same,Potency,[8],inactive
CCCCc1ccc(NS(=O)(=O)c2ccc(C)c(C(=O)N3CCN(c4cccc(C)c4C)CC3)c2)cc1,Potency,[7],33.2 µM (active)
same,Potency,[3],inactive
CCNC(=O)CCCC=CC[C@@H]1[C@H](C=CC(O)CCc2ccccc2)[C@@H](O)C[C@@H]1O (some centres undefined),Potency,[5],inactive
same,Potency,[6],inactive
same,Potency,[7],inactive
same,Potency,[2],inactive
same,Potency,[3],inactive
same,Potency,[8],inactive
Cc1cnc(CNC(=O)c2c(=O)c3ccc(N4CCCN(C)CC4)nc3n3c2sc2ccccc23)cn1,Potency,[6],inactive
same,Potency,[7],inactive
same,Potency,[3],inactive
same,Potency,[9],inactive
